# Rows were chosen to be rich in hits. Some 5.3% of all compounds tested hit in one or more screens of this group.
# BAZ2B block = BAZ2B (human) inhibition | 360,000 tested, 4.4% active | AID 504333 | Q9UIF8 | Potency, µM (top dose mostly 114 µM), actives largely listed as inhibitors | AlphaScreen BAZ2B-H3K14Ac peptide displacement; note: nearly all actives have a fitted effect of over 60% in size
#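 BAZ2B 50 nM plus b-H3(5-23)K14Ac 50 nM, PBS pH 7.4/0.01% Tween-20, 30 min RT; compound added (max 110 uM), 30 min RT; streptavidin donor/Ni-chelate acceptor beads 10 ug/mL final, 20 min dark; AlphaScreen read.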
# JMJD2A Tudor inh = blocks the human JMJD2A Tudor domain. O75164. AlphaScreen JMJD2A-Tudor / H3K4me3 peptide binding. 390,000 tested, 4.4% active. AID 504339. Potency, µM (top dose mostly 114 µM), usual class: inhibitors; note: nearly all actives have a fitted effect of over 50% in size
# Target sequence (O75164 whole entry, looked up, the tested form may be a part): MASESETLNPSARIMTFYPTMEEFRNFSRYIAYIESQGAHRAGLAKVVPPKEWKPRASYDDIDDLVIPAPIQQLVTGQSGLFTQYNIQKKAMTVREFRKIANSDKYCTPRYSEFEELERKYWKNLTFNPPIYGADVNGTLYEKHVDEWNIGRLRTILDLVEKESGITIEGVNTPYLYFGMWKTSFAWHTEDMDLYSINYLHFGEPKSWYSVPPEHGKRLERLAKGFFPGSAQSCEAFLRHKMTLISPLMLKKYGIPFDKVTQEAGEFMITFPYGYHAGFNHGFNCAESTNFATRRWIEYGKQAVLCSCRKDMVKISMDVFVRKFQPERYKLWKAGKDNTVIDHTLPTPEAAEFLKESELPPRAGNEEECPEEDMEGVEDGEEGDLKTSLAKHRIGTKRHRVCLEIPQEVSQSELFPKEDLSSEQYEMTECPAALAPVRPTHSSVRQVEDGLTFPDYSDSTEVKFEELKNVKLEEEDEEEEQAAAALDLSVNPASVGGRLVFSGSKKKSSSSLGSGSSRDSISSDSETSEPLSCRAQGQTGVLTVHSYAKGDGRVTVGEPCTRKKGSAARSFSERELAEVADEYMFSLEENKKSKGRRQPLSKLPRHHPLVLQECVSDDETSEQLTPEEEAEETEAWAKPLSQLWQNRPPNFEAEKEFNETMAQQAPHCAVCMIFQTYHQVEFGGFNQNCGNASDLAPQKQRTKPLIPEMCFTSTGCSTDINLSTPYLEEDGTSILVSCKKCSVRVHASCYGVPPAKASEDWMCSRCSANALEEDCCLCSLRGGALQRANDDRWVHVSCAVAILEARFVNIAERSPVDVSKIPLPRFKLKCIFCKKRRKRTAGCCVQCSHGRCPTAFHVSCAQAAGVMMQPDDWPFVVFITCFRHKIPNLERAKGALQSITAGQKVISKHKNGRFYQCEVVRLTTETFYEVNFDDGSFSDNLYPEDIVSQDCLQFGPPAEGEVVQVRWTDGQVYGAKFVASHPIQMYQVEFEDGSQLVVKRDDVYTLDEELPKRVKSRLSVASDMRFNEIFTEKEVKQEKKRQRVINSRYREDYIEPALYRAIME
# HP1b binding inh = HP1-beta chromodomain-methylated histone interaction inhibition; P83916; AlphaScreen HP1-beta / biotin-H3K9me3 peptide binding; Potency, µM (top dose mostly 114 µM), hits mostly inhibitors; 390,000 tested, 0.56% active; note: nearly all actives have a fitted effect of over 70% in size
#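 Compound inhibition of the preformed complex between 50 nM HP1-beta and 50 nM biotinylated H3K9me3 peptide was read by AlphaScreen. Buffer was PBS pH 7.4 with 0.01% Tween-20. Incubations ran 30 min at room temperature, with 10 ug/mL donor/acceptor beads.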
# TDP1 inh = TDP1 (human) enzyme inhibition. Q9NUW8. recombinant TDP1, AlphaScreen DNA substrate cleavage. Potency, µM (highest dose often 130 µM), usual class: inhibitors. 350,000 tested, 0.28% active. AID 485290; note: nearly all actives have a fitted effect of over 40% in size
#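 Recombinant E. coli-expressed Tdp1 (1 nM) preincubated with compound 15 min at RT, then 5'-biotin/3'-phosphotyrosine-FITC DNA substrate (15 nM) added for 5 min. AlphaScreen beads (10 ug/ml) added, 10 min RT; tyrosine-FITC cleavage read as signal loss.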
# Six1-Eya2 blk = blocks human Six1 binding to Eya2. AlphaScreen GST-Six1/His-Eya2 binding, biochemical; active compounds read low. activity change, % (test concentration not listed). 360,000 tested, 0.56% active. AID 651725; in the data active = activity change below about -65%; inconclusive = mostly about -30% to -63%
#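 AlphaScreen with GST-Six1 and His-Eya2 (5X mix: 250 nM and 500 nM), glutathione donor and nickel acceptor beads; buffer 50 mM Tris pH 8.0, 300 mM NaCl, 1 mM TCEP; 1 h at 37 C in the dark.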
# CtBP-E1A inh = inhibitors of CtBP/E1A interaction; AlphaScreen GST-E1A/His-CtBP binding, 1536-well; active compounds read low; activity change, % (no concentration beside the values); 340,000 tested, 0.49% active; AID 651724; in the data active = activity change below about -65%; inconclusive = mostly about -30% to -63%
#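 Protein mix (5X: 125 nM each GST-E1A, His-CtBP) was incubated with pinned compound 2 h at 37 deg C in dark, in 50 mM Tris pH 8.0 buffer with 300 mM NaCl. Glutathione donor and nickel acceptor beads followed; AlphaScreen signal read after 1 h.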
# A number is an active result; – = inactive; ? = inconclusive; · = no result given; [ ] = another dose, or the depositor's remark. Unless noted, calls come from the whole dose curve; as a rule, active = well fitted inhibition curve with a large enough effect; inconclusive = small, poorly fitted or top-dose-only effect; inactive = no such curve, though single readings can be large or run the other way.
SMILES,BAZ2B block,JMJD2A Tudor inh,HP1b binding inh,TDP1 inh,Six1-Eya2 blk,CtBP-E1A inh
CSc1nn(Cc2ccc(C)cc2)c(N)c1S(=O)(=O)c1ccccc1,–,–,–,–,·,·
O=C(Nc1nnc(C2=COCCO2)o1)c1cccc(C(F)(F)F)c1,?,–,–,–,–,–
CC1CCCN(S(=O)(=O)c2ccc(C(=O)Nc3nnc(C4=COCCO4)o3)cc2)C1 (stereo not drawn),79µM,·,·,–,·,·
CCOC(=O)c1sc2nc3c(SCCC(=O)O)cc(C(=O)c4cc(OC)ccc4O)cn3c(=O)c2c1C,35µM,14µM,–,·,?,·
S=c1[nH]nc(-c2cccs2)n1/N=C/c1c(Cl)cccc1Cl,–,?,–,–,–,–
CCOc1ccc(Nc2ccnc3cc(Cl)ccc23)cc1,–,–,–,·,–,–
O=c1[nH][nH]c(=S)n1C1CCCCC1,25µM,2.5µM,3.5µM,–,–,–
O=C(c1cccc(Cl)c1)N1CCN(Cc2ccc3c(c2)OCO3)CC1,–,–,–,·,–,–
COc1ccc(-c2noc(CSc3nnc(C)n3-c3cccc(C)c3)n2)cc1,–,–,–,–,·,·
Nc1ccc(OCc2ccccc2)cc1[N+](=O)[O-],·,40µM,?,·,?,?
Cc1cccc(OC(=O)CSc2nnc(-c3cccs3)o2)c1C,–,–,–,–,·,·
CCCc1cc(-c2[nH]ncc2-c2ccc3c(c2)OCCCO3)c(O)cc1O,?,40µM,–,–,–,–
CCN1CCN(Cc2c(O)ccc3cc(-c4ccc(OC)cc4)c(=O)oc23)CC1,–,–,–,–,·,·
CC(C)(C)NC(=O)C(c1ccncc1)N(Cc1ccco1)C(=O)c1ccc(-c2ccccc2)[nH]1 (stereo not drawn),?,50µM,?,–,–,–
COc1ccccc1NCC(O)Cn1c2ccccc2c2ccccc21 (stereo not drawn),40µM,40µM,?,–,?,–
CC(C)(C)c1ccc(-c2csc(NNC3=NCCCCC3)n2)cc1,?,?,?,–,–,–
Cc1ccc(NC(=O)C(c2ccccc2)N2Cc3ccccc3C2=O)cc1Cl (stereo not drawn),–,–,–,–,·,·
Cc1ccc2nc(NC(=O)c3ccccn3)sc2c1,–,–,–,–,-72.6,?
O=C(Nc1cccc(Oc2ccc(C(=O)O)c(C(=O)O)c2)c1)c1ccc(-c2ccccc2)cc1,50µM,–[11.4 µM],?,45µM,–,–
CCN1CCN(c2ncc3c(n2)CCN(Cc2cc(F)cc(F)c2)C3)CC1,50µM,79µM,–,–,·,·
S=c1[nH]c(-c2ccc(Cl)cc2)cs1,45µM,?,–,–,–,–
Cc1ccc(-n2c(C)cc(C(=O)CSc3nnnn3C)c2C)cc1,50.1µM,?,–,–,–,–
NS(=O)(=O)c1ccc(N=Nc2c[nH]c(=O)c(O)c2)cc1,7.9µM,7.1µM,50µM,–,?,?
CCOC(=O)C1CCCN(Cc2ccccc2C)C1 (stereo not drawn),71µM,5µM,?,–,–,–
O=C(NCc1ccccc1F)C1CCN(c2nnc(-n3cccc3)s2)CC1,–,–,–,–,·,·
SMILES,BAZ2B block,JMJD2A Tudor inh,HP1b binding inh,TDP1 inh,Six1-Eya2 blk,CtBP-E1A inh
COc1ccc2c3c(c(=O)oc2c1)C1O[C@](c2ccsc2)(Cc2cc(C#N)ccc21)O3,12.6µM,·,·,·,·,·
CC(=O)Nc1ccc(SCC(=O)c2cc(C)ccc2C)cc1,–,–,–,–,–,–
CSCCOC(=O)C1=C(C)NC(=O)NC1c1ccc2c(c1)OCO2 (stereo not drawn),–,–,–,·,–,–
CCCN(CCO)Cc1cccc(Cl)c1,?,3.5µM,?,–,–,–
O=C(N[C@H]1CC[C@H](CCNC(=O)C2CC2)O[C@@H]1CO)c1ccccn1,·,·,·,·,–,–
COc1cc(OC)cc(-c2nnc3n2N=C(c2c(OC)cccc2OC)CS3)c1,·,?,·,–,·,·
O=C(COc1ccccc1Cl)OCc1cc(=O)n2nc(C3CC3)sc2n1,–,–,–,–,·,·

# Screens deposited in PubChem BioAssay by National Center for Advancing Translational Sciences (NCATS).
